From paper PMC8384837, “Expanding the binding specificity for RNA recognition by a PUF domain”

Experiments:
Experiment in all cases: yeast three-hybrid, YBZ-1, SC-Leu-His + 0.5 mM 3-AT, 4 days
Settings in all cases: tags: N-Gal4 AD-HA kept; label: inside an RPR1-promoter hybrid RNA with tandem MS2 sites; ssRNA
PUM1 PUF domain R1-HRR = PUM1 PUF domain R1-HRR (Homo sapiens, UniProt Q14671 828-1176, S863H;Q867R)
Procedure, shortened: (§1)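 The interaction score is the log change in how often each variant appears, from input to selection. Frequencies came from PCR-amplified, Illumina-sequenced repeat regions of Pumilio-1 PUF domain libraries grown in strain YBZ-1 (LexA–MS2 coat fusion, HIS3 reporter) alongside matching RNA elements. Input plates were SC-Leu and selection plates were SC-Leu-His + 0.5 mM 3-AT, each for four days, and the log2 calculation used a pseudocount of 1 where a variant was absent.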

PUM1 PUF domain R1-NGR = PUM1 PUF domain R1-NGR (Homo sapiens, UniProt Q14671 828-1176, S863N;R864G;Q867R)
Procedure, shortened: as §1

PUM1 PUF domain R1-SKS = PUM1 PUF domain R1-SKS (Homo sapiens, UniProt Q14671 828-1176, R864K;Q867S)
Procedure, shortened: as §1

PUM1 PUF domain R7-LER = PUM1 PUF domain R7-LER (Homo sapiens, UniProt Q14671 828-1176, S1079L;N1080E;E1083R)
Procedure, shortened: as §1

PUM1 PUF domain R7-RRG = PUM1 PUF domain R7-RRG (Homo sapiens, UniProt Q14671 828-1176, S1079R;N1080R;E1083G)
Procedure, shortened: as §1

PUM1 PUF domain R4-TPT = PUM1 PUF domain R4-TPT (Homo sapiens, UniProt Q14671 828-1176, N971T;H972P;Q975T)
Procedure, shortened: as §1

PUM1 PUF domain R4-GQR = PUM1 PUF domain R4-GQR (Homo sapiens, UniProt Q14671 828-1176, N971G;H972Q;Q975R)
Procedure, shortened: as §1

PUM1 PUF domain R5-DFG = PUM1 PUF domain R5-DFG (Homo sapiens, UniProt Q14671 828-1176, C1007D;R1008F;Q1011G)
Procedure, shortened: as §1

PUM1 PUF domain R5-GAR = PUM1 PUF domain R5-GAR (Homo sapiens, UniProt Q14671 828-1176, C1007G;R1008A;Q1011R)
Procedure, shortened: as §1

PUM1 PUF domain R4-YLL = PUM1 PUF domain R4-YLL (Homo sapiens, UniProt Q14671 828-1176, N971Y;H972L;Q975L)
Procedure, shortened: as §1

PUM1 PUF domain R4-PWC = PUM1 PUF domain R4-PWC (Homo sapiens, UniProt Q14671 828-1176, N971P;H972W;Q975C)
Procedure, shortened: as §1

PUM1 PUF domain R8-KWL = PUM1 PUF domain R8-KWL (Homo sapiens, UniProt Q14671 828-1176, N1122K;Y1123W;Q1126L)
Procedure, shortened: as §1

PUM1 PUF domain R3-DHS = PUM1 PUF domain R3-DHS (Homo sapiens, UniProt Q14671 828-1176, C935D;R936H;Q939S)
Procedure, shortened: as §1

PUM1 PUF domain R8-RYT = PUM1 PUF domain R8-RYT (Homo sapiens, UniProt Q14671 828-1176, N1122R;Q1126T)
Procedure, shortened: as §1

PUM1 PUF domain R4-CGC = PUM1 PUF domain R4-CGC (Homo sapiens, UniProt Q14671 828-1176, N971C;H972G;Q975C)
Procedure, shortened: as §1

PUM1 PUF domain R6-AWS = biological target: T1, PUM1 PUF domain R6-AWS (Homo sapiens, UniProt Q14671 828-1176, N1043A;Y1044W;Q1047S)
T1 sequence: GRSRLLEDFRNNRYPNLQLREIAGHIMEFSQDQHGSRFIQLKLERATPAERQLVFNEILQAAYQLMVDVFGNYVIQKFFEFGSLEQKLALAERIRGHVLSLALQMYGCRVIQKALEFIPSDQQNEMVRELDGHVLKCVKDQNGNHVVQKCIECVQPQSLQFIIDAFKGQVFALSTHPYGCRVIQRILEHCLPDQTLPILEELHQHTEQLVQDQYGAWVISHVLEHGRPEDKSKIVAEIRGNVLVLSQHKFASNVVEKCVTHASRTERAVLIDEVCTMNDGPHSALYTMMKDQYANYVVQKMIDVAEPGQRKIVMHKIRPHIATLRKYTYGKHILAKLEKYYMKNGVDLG
Procedure, shortened: as §1

PUM1 PUF domain R5-SNG = PUM1 PUF domain R5-SNG (Homo sapiens, UniProt Q14671 828-1176, C1007S;R1008N;Q1011G)
Procedure, shortened: as §1

PUM1 PUF domain R3-YCV = PUM1 PUF domain R3-YCV (Homo sapiens, UniProt Q14671 828-1176, C935Y;R936C;Q939V)
Procedure, shortened: as §1

PUM1 PUF domain R8-TYN = PUM1 PUF domain R8-TYN (Homo sapiens, UniProt Q14671 828-1176, N1122T;Q1126N)
Procedure, shortened: as §1

PUM1 PUF domain R2-TFG = PUM1 PUF domain R2-TFG (Homo sapiens, UniProt Q14671 828-1176, N899T;Y900F;Q903G)
Procedure, shortened: as §1

Sequence: GGCUAGAACUAGUGGAUCCCCCGGCGCCCGGCGGCUCGAGCCCGGGUAAGUGUAAAUCGUCUGCAUGCCGCCGGGCGCCAUGCCUGCAGGUCGACUCUAGAAAACAUG
- binding signal (PUM1 PUF domain R1-HRR): 2.84 log2 enrichment (interaction score)
- binding signal (PUM1 PUF domain R1-NGR): 4.09 log2 enrichment (interaction score)
- binding signal (PUM1 PUF domain R1-SKS): 1.17 log2 enrichment (interaction score)

Sequence: GGCUAGAACUAGUGGAUCCCCCGGCGCCCGGCGGCUCGAGCCCGGGUAAGUUUAAAUAGUCUGCAUGCCGCCGGGCGCCAUGCCUGCAGGUCGACUCUAGAAAACAUG
- binding signal (PUM1 PUF domain R7-LER): 3.41 log2 enrichment (interaction score)
- binding signal (PUM1 PUF domain R7-RRG): 4.6 log2 enrichment (interaction score)

Sequence: GGCUAGAACUAGUGGAUCCCCCGGCGCCCGGCGGCUCGAGCCCGGGUAAGUGUACAUAGUCUGCAUGCCGCCGGGCGCCAUGCCUGCAGGUCGACUCUAGAAAACAUG
- binding signal (PUM1 PUF domain R4-TPT): 3.15 log2 enrichment (interaction score)
- binding signal (PUM1 PUF domain R4-GQR): 2.32 log2 enrichment (interaction score)

Sequence: GGCUAGAACUAGUGGAUCCCCCGGCGCCCGGCGGCUCGAGCCCGGGUAAGUGUCAAUAGUCUGCAUGCCGCCGGGCGCCAUGCCUGCAGGUCGACUCUAGAAAACAUG
- binding signal (PUM1 PUF domain R5-DFG): 2 log2 enrichment (interaction score)
- binding signal (PUM1 PUF domain R5-GAR): 5.42 log2 enrichment (interaction score)

Sequence: GGCUAGAACUAGUGGAUCCCCCGGCGCCCGGCGGCUCGAGCCCGGGUAAGUGUAAAUUGUCUGCAUGCCGCCGGGCGCCAUGCCUGCAGGUCGACUCUAGAAAACAUG
- binding signal (PUM1 PUF domain R1-HRR): 2.71 log2 enrichment (interaction score)
- binding signal (PUM1 PUF domain R1-NGR): 2.32 log2 enrichment (interaction score)
- binding signal (PUM1 PUF domain R1-SKS): 2.64 log2 enrichment (interaction score)

Sequence: GGCUAGAACUAGUGGAUCCCCCGGCGCCCGGCGGCUCGAGCCCGGGUAAGUGUAAAUAGUCUGCAUGCCGCCGGGCGCCAUGCCUGCAGGUCGACUCUAGAAAACAUG
- binding signal (PUM1 PUF domain R4-YLL): 4.38 log2 enrichment (interaction score)
- binding signal (PUM1 PUF domain R4-PWC): 7.51 log2 enrichment (interaction score)
- binding signal (PUM1 PUF domain R8-KWL): 5.16 log2 enrichment (interaction score)
- binding signal (PUM1 PUF domain R5-DFG): 3.79 log2 enrichment (interaction score)
- binding signal (PUM1 PUF domain R3-DHS): 3.1 log2 enrichment (interaction score)
- binding signal (PUM1 PUF domain R5-GAR): 1.64 log2 enrichment (interaction score)
- binding signal (PUM1 PUF domain R4-TPT): 2.59 log2 enrichment (interaction score)
- binding signal (PUM1 PUF domain R8-RYT): 2.86 log2 enrichment (interaction score)
- binding signal (PUM1 PUF domain R4-CGC): 3.48 log2 enrichment (interaction score)

Sequence: GGCUAGAACUAGUGGAUCCCCCGGCGCCCGGCGGCUCGAGCCCGGGUAAGUGAAAAUAGUCUGCAUGCCGCCGGGCGCCAUGCCUGCAGGUCGACUCUAGAAAACAUG
- binding signal (PUM1 PUF domain R6-AWS): 5.94 log2 enrichment (interaction score)

Sequence: GGCUAGAACUAGUGGAUCCCCCGGCGCCCGGCGGCUCGAGCCCGGGUAAGUGUUAAUAGUCUGCAUGCCGCCGGGCGCCAUGCCUGCAGGUCGACUCUAGAAAACAUG
- binding signal (PUM1 PUF domain R5-SNG): 3.2 log2 enrichment (interaction score)
- binding signal (PUM1 PUF domain R5-DFG): 6.17 log2 enrichment (interaction score)
- binding signal (PUM1 PUF domain R5-GAR): 2.98 log2 enrichment (interaction score)

Sequence: GGCUAGAACUAGUGGAUCCCCCGGCGCCCGGCGGCUCGAGCCCGGGUAAGUGUAAGUAGUCUGCAUGCCGCCGGGCGCCAUGCCUGCAGGUCGACUCUAGAAAACAUG
- binding signal (PUM1 PUF domain R3-YCV): 2.69 log2 enrichment (interaction score)

Sequence: GGCUAGAACUAGUGGAUCCCCCGGCGCCCGGCGGCUCGAGCCCGGGUAAGCGUAAAUAGUCUGCAUGCCGCCGGGCGCCAUGCCUGCAGGUCGACUCUAGAAAACAUG
- binding signal (PUM1 PUF domain R8-KWL): 5.91 log2 enrichment (interaction score)
- binding signal (PUM1 PUF domain R8-TYN): 2.62 log2 enrichment (interaction score)

Sequence: GGCUAGAACUAGUGGAUCCCCCGGCGCCCGGCGGCUCGAGCCCGGGUAAGUGUAAAAAGUCUGCAUGCCGCCGGGCGCCAUGCCUGCAGGUCGACUCUAGAAAACAUG
- binding signal (PUM1 PUF domain R2-TFG): 4.09 log2 enrichment (interaction score)

Sequence: GGCUAGAACUAGUGGAUCCCCCGGCGCCCGGCGGCUCGAGCCCGGGUAAGUCUAAAUAGUCUGCAUGCCGCCGGGCGCCAUGCCUGCAGGUCGACUCUAGAAAACAUG
- binding signal (PUM1 PUF domain R7-RRG): 3.12 log2 enrichment (interaction score)
